Measurements as given in PubChem BioAssay (Tox21).
Inconclusive results are not listed. Where a call stands in place of a potency, no number is given. Calls of active or inactive are those of the source. The call rests on the fitted dose curve.

Assay: p53 small molecule agonists, cell-based qHTS assay with human liver microsomes (AID 1963577)
Conditions: HCT-116 p53RE-bla with human liver microsomes, ratio, 16 h; series mostly up to 66 µM
Summary of the method: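 Metabolically competent format: test substances, human liver microsomes and NADPH (both 0.5 mg/mL final) incubated with p53RE-bla cells 16 h at 37 C. Beta-lactamase reporter signal then quantified by fluorescence.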
Potency means the concentration at half of the fitted maximal effect.

SMILES	Potency
CCCN1CCC[C@@H]2Cc3[nH]ncc3C[C@H]21	inactive
C=CC[C@]1(O)CC[C@H]2[C@@H]3CCC4=CC(=O)CCC4=C3C=C[C@@]21C	inactive
NP(N)(=O)NC(=O)c1ccc(F)cc1	inactive
COc1ccc(C(=O)c2c(C)n(CCN3CCOCC3)c3ccccc23)cc1	inactive
CCOC(=O)COc1ccc(Cl)cc1Cl	inactive
CCOc1cccc(C2(N3CCN(c4ccccc4)CC3)CCC(C)CC2)c1 (stereo not given)	inactive
COP(=O)(OC)Oc1ccc([N+](=O)[O-])cc1	3.24 µM (active)
COC(=O)N(C(=O)N1COC2(C(=O)OC)Cc3cc(Cl)ccc3C2=N1)c1ccc(OC(F)(F)F)cc1 (stereo not given)	inactive
COc1cc(Cl)c(OC)cc1Cl	inactive
CC(Cc1ccccc1)NCCn1cnc2c1c(=O)n(C)c(=O)n2C (stereo not given)	inactive
Cc1cccc(OP(=O)(Oc2cccc(C)c2)Oc2cccc(C)c2)c1	inactive
OP(O)c1ccccc1	inactive
Oc1ccc2ccc3cccc4ccc1c2c34	inactive
ClCc1cccc(Cl)c1	inactive
COP(=S)(OC)Oc1c(Cl)cc(C)cc1Cl	9.13 µM (active)
CCOP(=S)(OCC)SCS(=O)(=O)CC	1.62 µM (active)
CCN1CCC2(CC1)COc1cc3c(cc12)N(C(=O)c1ccc(-c2ccc(-c4nnc(C)o4)cc2C)cc1)CC3	inactive
CN(C)CCc1c[nH]c2cccc(O)c12	inactive
COP(N)(=S)Oc1ccccc1C(=O)OC(C)C (stereo not given)	18.2 µM (active)
N#Cc1c(-c2ccc(Cl)cc2)[nH]c(C(F)(F)F)c1Br	inactive

SMILES	Potency
CNP(=O)(OC)Oc1ccc(C(C)(C)C)cc1Cl (stereo not given)	3.24 µM (active)
Cc1cccc2sc3nncn3c12	inactive
CC1(C)CN=C(NN=C(/C=C/c2ccc(C(F)(F)F)cc2)/C=C/c2ccc(C(F)(F)F)cc2)NC1	inactive
COc1cc(CC(C)N)c(OC)cc1Br (stereo not given)	inactive
O=C(CCl)C(Cl)Cl	inactive
CCC1(c2ccccc2)C(=O)NC(=O)NC1=O	inactive
O=c1[nH]c(Cl)c(Cl)cc1Cl	inactive
CC(=O)[O][Sn]([c]1ccccc1)([c]1ccccc1)[c]1ccccc1	inactive
C=C(Cl)CSC(=S)N(CC)CC	inactive
ClC(Cl)C(Cl)Cl	inactive
CC(=O)CCc1ccc2c(c1)OCO2	inactive
CN(C)C(=O)Nc1cccc(OC(=O)NC(C)(C)C)c1	inactive
CNC(=O)Oc1ccc(N(C)C)c(C)c1	10.2 µM (active)
COP(=O)(OC)O/C(=C\Cl)c1cc(Cl)c(Cl)cc1Cl	40.8 µM (active)
CC(C)(C)c1ccc(OP(=O)(Oc2ccccc2)Oc2ccccc2)cc1	inactive
CC[C@H]1C[C@H]2[C@@H]3CCC4=CC(=O)CC[C@@H]4[C@H]3CC[C@]2(C)[C@H]1O	inactive
COC(=O)C(C)N(C(=O)c1ccco1)c1c(C)cccc1C (stereo not given)	inactive
C#CC1(O)CCCCC1	inactive
CSc1ccc(C(=O)C(C)(C)N2CCOCC2)cc1	inactive
CCCCc1c(C)nc(NCC)nc1OS(=O)(=O)N(C)C	inactive
